Measurements published in PubChem BioAssay (EPA / NIEHS).
Results filed as inconclusive are left out. Calls of active or inactive are those of the source. How the source made its calls: active means hit-call score of the fitted dose curve at least 0.9, where 1 is the maximum; inconclusive means response in the unintended direction; inactive means score below 0.9.

Key:
[1] = target: Glycogen synthase kinase-3 beta (Homo sapiens) (UniProt P49841); experiment: NVS_ENZ_hGSK3b: NovaScreen (NVS) Enzymatic Assay for human Glycogen Synthase Kinase-3 beta (GSK3b) (AID 2283165)
Chain of Glycogen synthase kinase-3 beta (Homo sapiens) (P49841 whole entry, looked up): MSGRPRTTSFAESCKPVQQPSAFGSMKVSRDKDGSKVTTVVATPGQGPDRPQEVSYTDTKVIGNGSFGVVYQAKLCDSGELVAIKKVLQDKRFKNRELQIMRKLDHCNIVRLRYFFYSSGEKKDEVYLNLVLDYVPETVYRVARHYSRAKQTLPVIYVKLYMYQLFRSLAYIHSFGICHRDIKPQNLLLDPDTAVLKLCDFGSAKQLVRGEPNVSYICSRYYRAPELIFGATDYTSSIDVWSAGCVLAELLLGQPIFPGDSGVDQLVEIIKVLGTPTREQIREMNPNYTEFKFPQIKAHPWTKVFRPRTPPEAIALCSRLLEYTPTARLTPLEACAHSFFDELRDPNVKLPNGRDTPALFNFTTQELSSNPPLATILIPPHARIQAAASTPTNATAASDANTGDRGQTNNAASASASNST
Procedure, shortened: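 Recombinant enzyme with specific fluorescent substrate, 1 h, product separated by electrophoretic mobility shift. Primary duplicate screen at 25 uM; actives (e.g. 30% inhibition) followed in singleton concentration-response to 50 uM. Signal loss fitted versus DMSO.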

[2] = target: Collagenase 3 (Homo sapiens) (UniProt P45452); experiment: NVS_ENZ_hMMP13: NovaScreen (NVS) Enzymatic Assay for human Matrix Metalloproteinase-13 (MMP13) (AID 2283182)
Procedure, shortened: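 Recombinant MMP13 cleaving fluorescent substrate, cell-free, measured 1 h after dosing. Primary duplicate screen at 25 uM; actives tested in concentration-response up to 50 uM; loss of signal relative to DMSO.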

[3] = target: human Matrix Metalloproteinase-2 (MMP2), MMP2 (gene 4313) (UniProt P08253); experiment: NVS_ENZ_hMMP2: NovaScreen (NVS) Enzymatic Assay for human Matrix Metalloproteinase-2 (MMP2) (AID 2283184)
Procedure, shortened: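 Cell-free recombinant MMP2 activity with a fluorescent substrate, read 1 h after dosing. Primary screen in duplicate at 25 uM; actives then run in concentration series; loss of signal fitted versus DMSO.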

[4] = target: human Matrix Metalloproteinase-3 (MMP3), MMP3 (gene 4314) (UniProt P08254); experiment: NVS_ENZ_hMMP3: NovaScreen (NVS) Enzymatic Assay for human Matrix Metalloproteinase-3 (MMP3) (AID 2283185)
Chain of human Matrix Metalloproteinase-3 (MMP3), MMP3 (gene 4314) (P08254 whole entry, looked up): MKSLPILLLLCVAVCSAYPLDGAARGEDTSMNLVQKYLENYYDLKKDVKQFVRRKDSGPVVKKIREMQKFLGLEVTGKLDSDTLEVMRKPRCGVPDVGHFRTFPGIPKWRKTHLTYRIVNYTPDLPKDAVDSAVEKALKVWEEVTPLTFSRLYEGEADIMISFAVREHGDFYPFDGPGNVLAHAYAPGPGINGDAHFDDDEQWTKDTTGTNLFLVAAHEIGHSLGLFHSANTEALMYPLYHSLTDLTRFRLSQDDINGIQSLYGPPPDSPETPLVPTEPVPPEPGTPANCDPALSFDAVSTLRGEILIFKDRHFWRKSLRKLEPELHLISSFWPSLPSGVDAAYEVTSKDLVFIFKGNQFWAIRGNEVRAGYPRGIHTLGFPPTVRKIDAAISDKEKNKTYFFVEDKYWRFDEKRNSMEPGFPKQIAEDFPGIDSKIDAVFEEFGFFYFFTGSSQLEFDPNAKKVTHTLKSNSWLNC
Procedure, shortened: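 Cell-free recombinant human MMP3 activity, fluorescence intensity read 1 h after dosing. Primary screen duplicate at 25 uM, actives retested in concentration series; loss of signal vs DMSO baseline.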

[5] = target: human Matrix Metalloproteinase-9 (MMP9), MMP9 (gene 4318) (UniProt P14780); experiment: NVS_ENZ_hMMP9: NovaScreen (NVS) Enzymatic Assay for human Matrix Metalloproteinase-9 (MMP9) (AID 2283190);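 further: cell-free recombinant MMP9 protease activity read by fluorescent substrate signal; active means inhibition seen as loss of fluorescence signal versus DMSO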
Procedure, shortened: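 Extracted enzyme, fluorescent substrate, 1 h post-dose read. Single conc 25 uM in duplicate, then concentration series for actives. Activity = signal loss relative to DMSO negative control.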

[6] = target: human Janus Kinase 2 (Jak2), JAK2 (gene 3717) (UniProt O60674); experiment: NVS_ENZ_hJak2: NovaScreen (NVS) Enzymatic Assay for human Janus Kinase 2 (Jak2) (AID 2283169)
Chain of human Janus Kinase 2 (Jak2), JAK2 (gene 3717) (O60674 whole entry, looked up): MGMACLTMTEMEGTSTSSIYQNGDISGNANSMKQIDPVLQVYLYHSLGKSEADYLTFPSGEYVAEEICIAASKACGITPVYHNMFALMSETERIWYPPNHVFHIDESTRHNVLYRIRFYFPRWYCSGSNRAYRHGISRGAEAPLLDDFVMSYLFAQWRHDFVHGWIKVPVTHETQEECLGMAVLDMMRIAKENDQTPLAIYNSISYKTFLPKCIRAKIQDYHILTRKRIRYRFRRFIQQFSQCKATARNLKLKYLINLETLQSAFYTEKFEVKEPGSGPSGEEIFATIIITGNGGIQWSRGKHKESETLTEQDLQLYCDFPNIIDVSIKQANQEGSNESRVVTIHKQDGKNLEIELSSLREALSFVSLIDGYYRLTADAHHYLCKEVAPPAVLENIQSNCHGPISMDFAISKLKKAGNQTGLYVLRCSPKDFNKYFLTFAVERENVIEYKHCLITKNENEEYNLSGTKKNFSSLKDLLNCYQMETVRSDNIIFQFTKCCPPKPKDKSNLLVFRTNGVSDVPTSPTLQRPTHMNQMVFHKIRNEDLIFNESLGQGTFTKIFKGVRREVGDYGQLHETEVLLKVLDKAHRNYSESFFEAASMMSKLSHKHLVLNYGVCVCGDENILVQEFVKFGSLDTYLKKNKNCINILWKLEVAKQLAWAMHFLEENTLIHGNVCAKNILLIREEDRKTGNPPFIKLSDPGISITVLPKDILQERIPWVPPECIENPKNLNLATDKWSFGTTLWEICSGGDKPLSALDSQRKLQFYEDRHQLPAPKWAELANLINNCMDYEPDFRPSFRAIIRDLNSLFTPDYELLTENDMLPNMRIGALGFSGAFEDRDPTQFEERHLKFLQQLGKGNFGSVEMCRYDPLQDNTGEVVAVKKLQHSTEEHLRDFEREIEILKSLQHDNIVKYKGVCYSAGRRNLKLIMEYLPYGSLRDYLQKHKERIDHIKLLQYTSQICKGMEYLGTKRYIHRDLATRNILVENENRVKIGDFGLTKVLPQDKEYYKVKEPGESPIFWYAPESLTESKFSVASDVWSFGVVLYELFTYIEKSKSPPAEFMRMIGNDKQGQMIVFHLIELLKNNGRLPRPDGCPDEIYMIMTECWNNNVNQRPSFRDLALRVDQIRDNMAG
Procedure, shortened: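 Cell-free recombinant human JAK2 enzyme activity assay, fluorescence/electrophoretic mobility shift read 1 h after dosing. Screened in duplicate at 25 uM, then concentration-response up to 50 uM; activity as signal loss relative to DMSO.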

[7] = target: human c-Jun N-terminal Kinases (JNK2), MAPK9 (gene 5601) (UniProt P45984); experiment: NVS_ENZ_hJNK2: NovaScreen (NVS) Enzymatic Assay for human c-Jun N-terminal Kinases (JNK2) (AID 2283171)
Procedure, shortened: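 Cell-free recombinant human JNK2 activity assay; fluorescent substrate and product separated by electrophoretic mobility shift, read 1 h after dosing. Primary duplicate screen at 25 uM; actives run in concentration-response up to 50 uM, relative to DMSO.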

[8] = target: Mitogen-activated protein kinase 3 (Homo sapiens) (UniProt P27361); experiment: NVS_ENZ_hMAPK3: NovaScreen (NVS) Enzymatic Assay for human Mitogen-Activated Protein Kinase 3 (MAPK 3) (AID 2283177)
Chain of Mitogen-activated protein kinase 3 (Homo sapiens) (P27361 whole entry, looked up): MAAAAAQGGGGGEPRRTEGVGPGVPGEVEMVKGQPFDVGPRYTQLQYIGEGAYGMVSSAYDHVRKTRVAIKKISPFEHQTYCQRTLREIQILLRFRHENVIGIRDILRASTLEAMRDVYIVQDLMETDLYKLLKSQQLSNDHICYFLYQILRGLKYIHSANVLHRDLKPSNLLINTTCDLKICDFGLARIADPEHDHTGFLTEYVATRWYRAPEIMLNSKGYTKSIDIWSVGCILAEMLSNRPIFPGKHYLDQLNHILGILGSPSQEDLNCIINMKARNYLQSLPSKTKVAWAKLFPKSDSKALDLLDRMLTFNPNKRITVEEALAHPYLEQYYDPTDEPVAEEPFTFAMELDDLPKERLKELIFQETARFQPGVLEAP
Procedure, shortened: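 Cell-free enzymatic assay with recombinant protein and specific substrate; fluorescence and electrophoretic mobility shift read-out 1 h after dosing. Primary screen duplicate at 25 uM; actives then run in concentration-response up to 50 uM, loss of signal versus DMSO.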

[9] = target: human MAP Kinase-Activated Protein Kinase 2 (MAPKAPK2), MAPKAPK2 (gene 9261) (UniProt P49137); experiment: NVS_ENZ_hMAPKAPK2: NovaScreen (NVS) Enzymatic Assay for human MAP Kinase-Activated Protein Kinase 2 (MAPKAPK2) (AID 2283178)
Chain of human MAP Kinase-Activated Protein Kinase 2 (MAPKAPK2), MAPKAPK2 (gene 9261) (P49137 whole entry, looked up): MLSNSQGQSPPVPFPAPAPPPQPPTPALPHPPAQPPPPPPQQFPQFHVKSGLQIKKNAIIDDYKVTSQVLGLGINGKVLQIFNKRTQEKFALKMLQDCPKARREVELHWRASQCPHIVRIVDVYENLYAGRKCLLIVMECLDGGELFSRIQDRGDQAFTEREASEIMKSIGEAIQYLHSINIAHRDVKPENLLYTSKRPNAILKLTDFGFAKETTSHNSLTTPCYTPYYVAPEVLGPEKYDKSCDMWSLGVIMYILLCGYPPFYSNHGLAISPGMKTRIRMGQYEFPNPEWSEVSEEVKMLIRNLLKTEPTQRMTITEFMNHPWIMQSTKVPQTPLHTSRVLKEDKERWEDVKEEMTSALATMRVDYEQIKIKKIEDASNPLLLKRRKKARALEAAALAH
Procedure, shortened: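 Cell-free recombinant human MAPKAPK2 activity measured by fluorescence with electrophoretic mobility shift separation of substrate and product, 1 hr after dosing. Loss of signal versus DMSO; primary screen at 25 uM, concentration-response up to 50 uM.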

[10] = target: human Mitogen- and Stress-activated Protein Kinase-1 (Msk1), RPS6KA5 (gene 9252) (UniProt O75582); experiment: NVS_ENZ_hMsk1: NovaScreen (NVS) Enzymatic Assay for human Mitogen- and Stress-activated Protein Kinase-1 (Msk1) (AID 2283187)
Chain of human Mitogen- and Stress-activated Protein Kinase-1 (Msk1), RPS6KA5 (gene 9252) (O75582 whole entry, looked up): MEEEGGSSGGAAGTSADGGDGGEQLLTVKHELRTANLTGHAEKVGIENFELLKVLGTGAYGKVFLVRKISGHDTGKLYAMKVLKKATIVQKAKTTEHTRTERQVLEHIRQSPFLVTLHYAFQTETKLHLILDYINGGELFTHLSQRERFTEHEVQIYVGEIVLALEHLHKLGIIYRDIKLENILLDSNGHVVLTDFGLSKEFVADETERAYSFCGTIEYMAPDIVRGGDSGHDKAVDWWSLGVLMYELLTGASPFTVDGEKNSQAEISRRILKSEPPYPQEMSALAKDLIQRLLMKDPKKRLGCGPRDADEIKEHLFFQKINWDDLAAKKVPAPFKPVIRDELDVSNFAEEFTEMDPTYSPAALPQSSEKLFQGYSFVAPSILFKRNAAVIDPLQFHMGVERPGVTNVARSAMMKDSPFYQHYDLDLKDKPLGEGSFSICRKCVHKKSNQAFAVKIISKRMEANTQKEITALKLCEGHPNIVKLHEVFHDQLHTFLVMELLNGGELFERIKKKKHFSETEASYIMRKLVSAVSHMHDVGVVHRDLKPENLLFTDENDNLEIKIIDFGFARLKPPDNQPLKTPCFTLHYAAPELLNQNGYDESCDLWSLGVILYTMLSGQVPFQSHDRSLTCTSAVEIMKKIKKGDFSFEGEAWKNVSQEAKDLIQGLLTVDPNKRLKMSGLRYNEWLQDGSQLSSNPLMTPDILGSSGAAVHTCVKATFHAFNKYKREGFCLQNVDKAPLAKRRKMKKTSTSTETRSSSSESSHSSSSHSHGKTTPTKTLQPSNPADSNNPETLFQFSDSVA
Procedure, shortened: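 Recombinant kinase with fluorescent substrate; product separated by electrophoretic mobility shift, read 1 h after dosing. Screened in duplicate at 25 uM; hits (e.g. ≥30% inhibition) tested in concentration–response up to 50 uM. DMSO baseline.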

[11] = target: human Protein Phosphatase, Mg2+/Mn2+ Dependent 1A (PPM1A), PPM1A (gene 5494) (UniProt P35813); experiment: NVS_ENZ_hPPM1A: NovaScreen (NVS) Enzymatic Assay for human Protein Phosphatase, Mg2+/Mn2+ Dependent 1A (PPM1A) (AID 2283198)
Procedure, shortened: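 Cell-free recombinant PPM1A phosphatase assay with fluorescent substrate, read 1 h after dosing by electrophoretic mobility shift. Chemicals screened in duplicate at 25 uM, then in concentration-response up to 50 uM; loss of activity versus DMSO.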

[12] = target: human Matrix Metalloproteinase-7 (MMP7), MMP7 (gene 4316) (UniProt P09237); experiment: NVS_ENZ_hMMP7: NovaScreen (NVS) Enzymatic Assay for human Matrix Metalloproteinase-7 (MMP7) (AID 2283183)
Chain of human Matrix Metalloproteinase-7 (MMP7), MMP7 (gene 4316) (P09237 whole entry, looked up): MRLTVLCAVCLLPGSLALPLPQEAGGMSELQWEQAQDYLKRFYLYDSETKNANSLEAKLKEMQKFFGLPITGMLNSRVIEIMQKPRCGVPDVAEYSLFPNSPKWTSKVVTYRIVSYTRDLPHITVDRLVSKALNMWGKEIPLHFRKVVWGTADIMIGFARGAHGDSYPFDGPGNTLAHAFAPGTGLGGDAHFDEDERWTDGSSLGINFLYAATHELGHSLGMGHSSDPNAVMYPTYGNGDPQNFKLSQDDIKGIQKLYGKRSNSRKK
Procedure, shortened: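 Cell-free fluorescence enzymatic assay read 1 h after compound addition, activity loss analyzed against DMSO. Primary duplicate testing at 25 uM; compounds meeting threshold rerun in singleton concentration-response up to 50 uM.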

[13] = target: human Phosphodiesterase 10 (PDE10), PDE10A (gene 10846) (UniProt Q9Y233); experiment: NVS_ENZ_hPDE10: NovaScreen (NVS) Enzymatic Assay for human Phosphodiesterase 10 (PDE10) (AID 2283195)
Chain of human Phosphodiesterase 10 (PDE10), PDE10A (gene 10846) (Q9Y233 whole entry, looked up): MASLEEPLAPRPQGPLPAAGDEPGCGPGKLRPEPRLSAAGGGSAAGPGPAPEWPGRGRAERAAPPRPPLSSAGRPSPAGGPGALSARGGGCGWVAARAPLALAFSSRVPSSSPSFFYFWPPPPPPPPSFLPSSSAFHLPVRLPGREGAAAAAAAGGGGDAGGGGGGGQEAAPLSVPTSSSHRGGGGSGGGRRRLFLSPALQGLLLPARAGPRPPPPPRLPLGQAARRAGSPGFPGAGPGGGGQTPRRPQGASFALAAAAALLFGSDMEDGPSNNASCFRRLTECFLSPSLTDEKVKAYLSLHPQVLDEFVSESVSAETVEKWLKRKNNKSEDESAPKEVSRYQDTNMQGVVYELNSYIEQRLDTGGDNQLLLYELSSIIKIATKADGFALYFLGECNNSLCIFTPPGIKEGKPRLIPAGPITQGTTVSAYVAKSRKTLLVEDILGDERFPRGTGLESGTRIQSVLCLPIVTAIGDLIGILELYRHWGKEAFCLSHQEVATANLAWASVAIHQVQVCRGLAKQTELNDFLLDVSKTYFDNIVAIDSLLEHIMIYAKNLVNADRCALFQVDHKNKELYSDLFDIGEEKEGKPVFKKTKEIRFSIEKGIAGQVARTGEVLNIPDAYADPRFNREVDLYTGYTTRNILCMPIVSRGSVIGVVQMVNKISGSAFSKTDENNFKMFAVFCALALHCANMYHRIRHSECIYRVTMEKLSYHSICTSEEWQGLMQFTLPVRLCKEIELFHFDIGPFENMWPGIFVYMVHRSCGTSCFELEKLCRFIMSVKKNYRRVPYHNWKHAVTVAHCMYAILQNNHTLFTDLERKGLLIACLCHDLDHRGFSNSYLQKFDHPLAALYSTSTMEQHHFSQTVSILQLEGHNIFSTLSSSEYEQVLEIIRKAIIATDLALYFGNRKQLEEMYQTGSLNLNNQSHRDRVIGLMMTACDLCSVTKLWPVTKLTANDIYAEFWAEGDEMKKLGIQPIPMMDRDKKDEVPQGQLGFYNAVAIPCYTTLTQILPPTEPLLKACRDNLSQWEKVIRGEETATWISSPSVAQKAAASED
Procedure, shortened: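 PDE10A, cell-free; 1 h incubation; fluorescence intensity + electrophoretic mobility shift separating substrate/product; DMSO = baseline; 25 uM duplicate primary, CRC up to 50 uM.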

[14] = target: cAMP-dependent protein kinase catalytic subunit alpha (Homo sapiens) (UniProt P17612); experiment: NVS_ENZ_hPKA: NovaScreen (NVS) Enzymatic Assay for human Protein Kinase A (PKA) (AID 2283192)
Procedure, shortened: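 Recombinant human PKA with specific fluorescent substrate, product separated by electrophoretic mobility shift, read 1 h after dosing. Primary screen at 25 uM in duplicate; actives then run in concentration-response up to 50 uM, activity relative to DMSO.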

[15] = target: human Phosphoinositide 3-kinase alpha (PI3Ka), PIK3CA (gene 5290) (UniProt P42336); experiment: NVS_ENZ_hPI3Ka: NovaScreen (NVS) Enzymatic Assay for human Phosphoinositide 3-kinase alpha (PI3Ka) (AID 2283196)
Procedure, shortened: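 Fluorescence/mobility-shift readout of substrate conversion by recombinant enzyme, 1 h post-dosing. Primary screen in duplicate at 25 uM; actives (e.g. ≥30% inhibition) retested in singleton concentration-response, top concentration 50 uM.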

O=c1c(-c2ccc(O)cc2)coc2cc(O)ccc12
outcome [1]: inactive

CCCCCCCCC(=O)O
outcome [1]: inactive

Cc1oc(-c2ccccc2)nc1CCOc1ccc(C[C@H](Nc2ccccc2C(=O)c2ccccc2)C(=O)O)cc1
outcome [1]: inactive
AC50 [2]: 7.33 µM (active)
AC50 [3]: 16.1 µM (active)
outcome [4]: inactive
AC50 [5]: 11.9 µM (active)

CN1CCN(c2ccccc2/C=C2\SCCN(c3ccc(Cl)c(Cl)c3)C2=O)CC1
outcome [6]: inactive
outcome [3]: inactive

CCCCCCCCOC(=O)CCCCCCCCC(=O)OCCCCCCCC
outcome [1]: inactive
outcome [6]: inactive

ClC1=C(Cl)C(Cl)(Cl)C(Cl)=C1Cl
outcome [1]: inactive

CCCCCCCCCCCCc1ccccc1S(=O)(=O)O
AC50 [1]: 14.2 µM (active)
AC50 [6]: 18.5 µM (active)
AC50 [7]: 29.6 µM (active)
AC50 [8]: 18 µM (active)
AC50 [9]: 26.5 µM (active)
AC50 [2]: 31.8 µM (active)
AC50 [4]: 18.2 µM (active)
AC50 [10]: 16.8 µM (active)
AC50 [11]: 30.2 µM (active)

O=[N+]([O-])c1ccc(O)cc1
outcome [1]: inactive
outcome [9]: inactive
outcome [12]: inactive

CCCCCCCCCCCCCCCS(=O)(=O)Oc1ccccc1
outcome [6]: inactive

CC(C)(C)CC(C)(C)c1ccc(O)c(-n2nc3ccccc3n2)c1
outcome [6]: inactive
outcome [10]: inactive

O=C(O)c1ccccc1C(c1ccc(O)cc1)c1ccc(O)cc1
outcome [8]: inactive

CCc1nn(C2CCCCC2)c2cc(C3(C#N)CCC(C(=O)O)CC3)ccc12 (centres undefined)
AC50 [2]: 19.4 µM (active)
outcome [13]: inactive

c1ccc2cc3c(ccc4ccccc43)cc2c1
outcome [12]: inactive

CC[C@H](c1ccc(O)cc1)[C@@H](CC)c1ccc(O)cc1
outcome [12]: inactive

CCCOc1sc(C(=O)N2CCC(c3cc(CN)ccc3F)CC2)c(C)c1Br
outcome [4]: inactive
outcome [14]: inactive

CC(C)CCCCCCOC(=O)CCCCC(=O)OCCCCCCC(C)C
outcome [4]: inactive

CCCCCCCCCCCCCC[N+](C)(C)C
outcome [5]: inactive
outcome [13]: inactive
AC50 [15]: 8.66 µM (active)

NC(=O)N1C(=O)C(C(=O)c2cc(Cl)cs2)c2cc(F)c(Cl)cc21 (centres undefined)
AC50 [14]: 25 µM (active)
